Among all 37,000 compounds or so, about 2,800 (7.6%) were called active. Not shown: some 1% with an inconclusive outcome. The sample holds actives, similar compounds and a random draw of the others, so the mix is not that of the screen. No stated cut-off is given here; in the data, active means inhibition above about 80%; inconclusive means no clear call, values can overlap the other calls; inactive means below that.

A short description of this test: NOMO-1 AML cell viability reduction, primary screen, STK33 inhibitor project, CellTiter-Glo luminescence (AID 2330). The following applies: NOMO-1 AML viability, 72 h, stronger effect = higher value, concentration not given here.
As usually defined, the inhibition is the relative decrease from the control value, in per cent. In the case of `C[C@H]1CN([C@@H](C)CO)C(=O)c2cc(NC(=O)c3ccncc3)ccc2O[C@H]1CN(C)Cc1ccc(C(=O)Nc2ccccc2N)cc1`, the inhibition is 107% (active).
With `COc1cc(C2OC(c3cc(OC)c(OC)c(OC)c3)C(C)C2C)cc(OC)c1OC` (configuration not stated) the figure was 7.55% (inactive); with `C[C@H](CO)N1C[C@H](C)[C@@H](CN(C)S(C)(=O)=O)Oc2c(NC(=O)c3ccc(-c4nccs4)cc3)cccc2C1=O`, 3.98% (inactive); with `C[C@@H]1CN([C@H](C)CO)C(=O)c2cc(NC(=O)Nc3ccccc3)ccc2O[C@@H]1CN(C)Cc1ccc(Cl)c(Cl)c1`, 88.9% (active).
For `COc1ccc(CN(C)C[C@@H]2Oc3ccc(NC(=O)Nc4ccc5c(c4)OCO5)cc3CC(=O)N([C@H](C)CO)C[C@H]2C)cc1` the value was 8.79% (inactive).
As to `CN1C(=O)C(O)(CC(=O)c2ccco2)c2cc([N+](=O)[O-])ccc21` (configuration not stated), the inhibition was 36.2% (inactive).
With `CCOC(=O)c1nnn2c3ccccc3c(=O)n(C)c12` the figure was -3.54% (inactive); with `C[C@H]1CN([C@@H](C)CO)C(=O)c2cccc(NC(=O)Nc3ccc(C(F)(F)F)cc3)c2O[C@@H]1CN(C)Cc1ccccc1`, 72.2% (inactive); with `C[C@H](CO)N1C[C@H](C)[C@@H](CN(C)Cc2ccccc2)Oc2c(NC(=O)CCCCCC(=O)Nc3ccccc3N)cccc2C1=O`, 126% (active).
In the case of `COc1ccc(OC)c(NC(=O)c2cnn(-c3ccccc3Cl)c2NC(=O)c2ccco2)c1`, the inhibition is 21.2% (inactive).
With `COC(=O)c1ccccc1NC(=O)C(C)Oc1ccccc1F` (configuration not stated) the figure was 8.1% (inactive).
For `COc1ccc(CN(C)C[C@H]2Oc3c(NC(=O)NC4CCCCC4)cccc3C(=O)N([C@@H](C)CO)C[C@@H]2C)cc1` the value was 48.8% (inactive); for `CC(C)NC(=O)N(C)C[C@@H]1Oc2ccc(NC(=O)C3CCCCC3)cc2CC(=O)N([C@H](C)CO)C[C@@H]1C`, 27.6% (inactive).
With `C[C@H](CO)N1C[C@H](C)[C@H](CN(C)S(C)(=O)=O)Oc2ccc(NC(=O)Nc3ccc(F)cc3)cc2C1=O` the figure was 14.7% (inactive); with `COc1cccc2cc(C(=O)Nc3sc4c(c3C(N)=O)CCCCC4)c(=O)oc12`, 6.77% (inactive); with `C[C@H]1CN([C@@H](C)CO)C(=O)Cc2cc(NC(=O)Nc3ccc(F)cc3)ccc2O[C@H]1CN(C)S(=O)(=O)c1ccccc1`, 108% (active).
As for `Cc1ccc(S(=O)(=O)Nc2ccc3c(c2)CC(=O)N([C@@H](C)CO)C[C@@H](C)[C@@H](CN(C)S(=O)(=O)c2ccccc2)O3)cc1`, the inhibition was 5.59% (inactive).
`CSC1=N/C(=C\C=C\c2cccs2)C(=O)S1`: the inhibition is 123% (active).
With `COc1ccc(S(=O)(=O)Nc2cccc3c2O[C@@H](CN(C)Cc2ccc(-c4ccccc4)cc2)[C@H](C)CN([C@H](C)CO)C3=O)cc1` the figure was 22.4% (inactive); with `C[C@H]1CN([C@@H](C)CO)C(=O)c2cccc(NC(=O)Nc3ccccc3)c2O[C@@H]1CN(C)S(C)(=O)=O`, -0.709% (inactive); with `C=C1C(=O)O[C@@H]2[C@H]3C(CO)=CC(=O)C3=C(C)C[C@H](OC(=O)Cc3ccc(O)cc3)[C@@H]12`, 120% (active).
For the compound `O=C(NCCN1CCCCC1)Nc1cccc(Cl)c1`, the inhibition is 6.03% (inactive).
With `COc1ccc(NC(=O)Nc2ccc3c(c2)C(=O)N([C@@H](C)CO)C[C@H](C)[C@@H](CN(C)Cc2ccc4c(c2)OCO4)O3)cc1` the figure was 25% (inactive); with `COc1ccc(CN(C)C[C@@H]2Oc3ccc(NC(=O)Nc4cccc5ccccc45)cc3C(=O)N([C@H](C)CO)C[C@H]2C)cc1`, -6.53% (inactive); with `C[C@H]1CN([C@@H](C)CO)C(=O)Cc2cc(NC(=O)Nc3ccc(C(F)(F)F)cc3)ccc2O[C@H]1CN(C)Cc1ccc(C(=O)O)cc1`, 12.6% (inactive).
With `C[C@@H]1CN([C@@H](C)CO)C(=O)c2cc(NC(=O)c3ccncc3)ccc2O[C@@H]1CN(C)Cc1ccncc1` the figure was -12.5% (inactive); with `O=c1[nH]c(CSCCO)nc2c1C1(CCCCC1)Cc1ccccc1-2`, 8.91% (inactive).
For the compound `C[C@@H]1CN([C@@H](C)CO)C(=O)c2cc(NC(=O)Cc3ccccc3)ccc2O[C@@H]1CN(C)CC1CCCCC1`, the inhibition was 17.8% (inactive).
With `C[C@H](CO)N1C[C@H](C)[C@H](CN(C)Cc2ccc(C(=O)Nc3ccccc3N)cc2)Oc2ccc(NC(=O)Nc3ccccc3)cc2CC1=O` the figure was 141% (active).
As to `COc1ccc(OC)c(NC(=O)CSc2nc(-c3ccccc3)cc(=O)[nH]2)c1`, the inhibition is 5.5% (inactive).
Regarding `COc1ccc(CN(C)C[C@@H]2Oc3ccc(NC(=O)NC(C)C)cc3C(=O)N([C@@H](C)CO)C[C@H]2C)cc1`, the inhibition is 11.8% (inactive).
As to `C[C@H]1CN([C@@H](C)CO)C(=O)c2cccc(NC(=O)CCCCCC(=O)Nc3ccccc3N)c2O[C@H]1CN(C)C(=O)Nc1ccccc1`, the inhibition was 10.1% (inactive).
Regarding `COc1ccc(CN(C)C[C@H]2Oc3c(NC(=O)C4CCCCC4)cccc3C(=O)N([C@@H](C)CO)C[C@H]2C)cc1`, the inhibition was 2.14% (inactive).
For `O=C(CSc1nnc(-c2ccco2)n1-c1ccccc1)Nc1ccc(F)cc1`, the inhibition was 3.32% (inactive).
For `C[C@H]1CN([C@@H](C)CO)C(=O)c2cccc(NC(=O)NC3CCCCC3)c2O[C@H]1CN(C)CC1CCCCC1`, the inhibition is 15.4% (inactive).
With `C[C@@H]1CCCCO[C@H](CN(C)S(=O)(=O)c2ccccc2)[C@@H](C)CN([C@H](C)CO)C(=O)c2cc(NC(=O)Nc3ccc(F)cc3)ccc2O1` the figure was 33.7% (inactive); with `C[C@H](CO)N1C[C@H](C)[C@H](CN(C)Cc2ccc(-c3ccccc3)cc2)Oc2ccc(NS(=O)(=O)c3ccccc3)cc2C1=O`, 93.2% (active); with `CC(C)NC(=O)Nc1ccc2c(c1)CC(=O)N([C@H](C)CO)C[C@@H](C)[C@@H](CN(C)C(=O)Nc1ccc3c(c1)OCO3)O2`, 21.8% (inactive).
With `Cc1noc(C)c1S(=O)(=O)Nc1ccc2c(c1)C(=O)N([C@@H](C)CO)C[C@H](C)[C@H](CN(C)Cc1ccc(C(=O)Nc3ccccc3N)cc1)O2`, the inhibition is 104% (active).
With `Cc1cc(Cl)c(S(=O)(=O)Nc2ccc3c(c2)OCCO3)cc1OCC(N)=O` the figure was 20.2% (inactive).
With `C[C@H]1CN([C@@H](C)CO)C(=O)c2cccc(NS(=O)(=O)c3ccc(F)cc3)c2O[C@@H]1CN(C)Cc1ccncc1` the figure was -1.34% (inactive).
Consider `COc1ccc(NC(=O)Nc2ccc3c(c2)CC(=O)N([C@H](C)CO)C[C@H](C)[C@H](CN(C)Cc2ccncc2)O3)cc1`, for which the inhibition is -3.73% (inactive).
For `COC(=O)COc1cccc(NC(=O)c2cc(OC)c(OC)c(OC)c2)c1` the value was 124% (active); for `Cc1noc(C)c1NC(=O)N(C)C[C@@H]1Oc2ccc(NS(C)(=O)=O)cc2C(=O)N([C@@H](C)CO)C[C@@H]1C`, -15.6% (inactive); for `C[C@@H]1CN([C@@H](C)CO)C(=O)Cc2cc(NC(=O)Cn3cnnn3)ccc2O[C@@H]1CN(C)S(=O)(=O)c1cn(C)cn1`, -10.4% (inactive).
As for `Cc1c(C(=O)N2CCOCC2)[nH]c2ccc(OCc3ccccc3)cc12`, the inhibition was 34.1% (inactive).
In the case of `C[C@H](CO)N1C[C@H](C)[C@@H](CN(C)Cc2ccc(Cl)c(Cl)c2)Oc2c(NC(=O)Nc3ccccc3)cccc2C1=O`, the inhibition was 59.3% (inactive).
As for `Cc1ccc(S(=O)(=O)Nc2cccc3c2O[C@@H](CN(C)CC2CCCCC2)[C@H](C)CN([C@@H](C)CO)C3=O)cc1`, the inhibition is 10.5% (inactive).
For the compound `C[C@@H]1CN([C@H](C)CO)C(=O)Cc2cc(NC(=O)Nc3ccccc3)ccc2O[C@H]1CN(C)Cc1ccc(Cl)c(Cl)c1`, the inhibition was 30.1% (inactive).
With `COC(=O)c1ccc(NCc2cc(O)ccc2O)cc1` the figure was 96.2% (active); with `C[C@@H]1CN([C@@H](C)CO)C(=O)Cc2cc(NC(=O)CCCCCC(=O)Nc3ccccc3N)ccc2O[C@@H]1CN(C)C(=O)NC1CCCCC1`, 8.04% (inactive).
`CN1CCN(CC(=O)Nc2sc3c(c2C#N)CCC(C(C)(C)C)C3)CC1` (configuration not stated): the inhibition was 115% (active).
Take `CC(C)NC(=O)Nc1cccc2c1O[C@H](CN(C)S(=O)(=O)c1cccs1)[C@@H](C)CN([C@H](C)CO)C2=O`: the inhibition is -9.32% (inactive).
`C[C@@H]1CN([C@H](C)CO)C(=O)c2cc(NS(=O)(=O)c3cccs3)ccc2O[C@H]1CN(C)Cc1ccncc1`: the inhibition was -4.5% (inactive).
For `Cc1cccc(N(CC(=O)Nc2cccc([N+](=O)[O-])c2)S(C)(=O)=O)c1C` the value was -1.91% (inactive).
In the case of `CCN1CCN(C(=O)N[C@@H](C(=O)N[C@@H]2C(=O)N3C(C(=O)O)=C(CSc4nnnn4C)CS[C@H]23)c2ccc(O)cc2)C(=O)C1=O`, the inhibition was 16.9% (inactive).
With `C[C@@H]1CN([C@H](C)CO)C(=O)c2cc(NC(=O)Cc3ccccc3)ccc2O[C@H]1CN(C)S(=O)(=O)c1cn(C)cn1` the figure was 4.97% (inactive); with `Cc1ccc(S(=O)(=O)Nc2ccc3c(c2)C(=O)N([C@@H](C)CO)C[C@H](C)[C@@H](CN(C)S(=O)(=O)c2ccc(C)cc2)O3)cc1`, -8.16% (inactive).
Regarding `O=C(O)c1c(Br)c(Br)c(Br)c(Br)c1-c1c2ccc(=O)cc-2oc2cc(O)ccc12`, the inhibition was 21.5% (inactive).
For `C[C@H]1CN([C@@H](C)CO)C(=O)Cc2cc(NC(=O)C3CC3)ccc2O[C@@H]1CN(C)C(=O)NC1CCCCC1` the value was -0.0688% (inactive); for `C[C@H](CO)N1C[C@H](C)[C@@H](CN(C)S(=O)(=O)c2ccc(F)cc2)Oc2c(NC(=O)Nc3ccccc3)cccc2C1=O`, 8.66% (inactive); for `C[C@@H]1CN([C@@H](C)CO)C(=O)c2cccc(NC(=O)c3ccncc3)c2O[C@H]1CN(C)S(=O)(=O)c1ccc(F)cc1`, 19.5% (inactive).
As to `C[C@@H]1CN([C@H](C)CO)C(=O)c2cccc(NC(=O)Nc3cccc4ccccc34)c2O[C@@H]1CN(C)C(=O)Nc1ccc(F)cc1`, the inhibition is 97% (active).
As to `C=CC(=O)c1ccc2ccccc2c1`, the inhibition was 98.4% (active).
Turning to `C[C@@H]1CN([C@H](C)CO)C(=O)Cc2cc(NC(=O)Nc3ccc4c(c3)OCO4)ccc2O[C@H]1CN(C)Cc1ccc(C(F)(F)F)cc1`, the inhibition was 77% (inactive).
As for `C[C@H]1CN([C@@H](C)CO)C(=O)c2cc(NC(=O)CCN3CCOCC3)ccc2O[C@@H]1CN(C)C(=O)Nc1ccc(C(F)(F)F)cc1`, the inhibition was 22.5% (inactive).
With `Cc1noc(C)c1NC(=O)Nc1cccc2c1O[C@H](CN(C)C(=O)Nc1ccccc1)[C@@H](C)CN([C@H](C)CO)C2=O` the figure was 30.8% (inactive); with `CN1C(=O)C(Cc2ccccc2)(Cc2ccccc2)c2ccccc21`, 96.7% (active); with `C[C@H](CO)N1C[C@H](C)[C@H](CN(C)C)Oc2c(NS(=O)(=O)c3ccc(Cl)cc3)cccc2C1=O`, 17.7% (inactive).
For `CCOC(=O)c1nnn2c1nc(N1CCN(c3ccccc3)CC1)c1ccccc12` the value was 101% (active).
With `Cc1noc(C)c1NC(=O)Nc1ccc2c(c1)C(=O)N([C@@H](C)CO)C[C@H](C)[C@H](CN(C)S(=O)(=O)c1ccc(Cl)cc1)O2` the figure was -6.69% (inactive); with `CCOC(=O)c1c(NC(=O)Cn2nc([N+](=O)[O-])c(Br)c2C)sc2c1CCCC2`, 41.4% (inactive).
Take `C[C@@H]1CN([C@@H](C)CO)C(=O)Cc2cc(NC(=O)Nc3cccc4ccccc34)ccc2O[C@@H]1CN(C)CC1CCCCC1`: the inhibition is 117% (active).
Consider `Cc1nc(SCC(=O)Nc2ccc(C(=O)O)cc2)[nH]c(=O)c1C`, for which the inhibition is 24.5% (inactive).
As to `C/C=C(/C)C(=O)OC1Cc2c(ccc3ccc(=O)oc23)OC1(C)C` (configuration not stated), the inhibition was 9.99% (inactive).
For the compound `Cc1noc(C)c1NC(=O)Nc1ccc2c(c1)C(=O)N([C@@H](C)CO)C[C@@H](C)[C@@H](CN(C)CC1CCCCC1)O2`, the inhibition is -6.14% (inactive).
With `O=[N+]([O-])c1cccc(NC(=S)Nc2nn(Cc3ccc(Cl)cc3Cl)cc2Cl)c1` the figure was 111% (active).
